# Results with a measured potency or affinity are listed apart.
# Key:
# Klebsiella pneumoniae = conditions: Concentration 32 ug.mL-1;; ASSAY_TEST Inhibition of Bacterial Growth; detection method Absorption (OD600); MEDIA CAMHB; plate type 384well; NBS; CORNING #3640; time 18 hr
# Candida albicans = conditions: Concentration 32 ug.mL-1; ASSAY_TEST Inhibition of Fungal Growth; detection method Absorption (OD530)
# Cryptococcus neoformans = conditions: Concentration 32 ug.mL-1; ASSAY_TEST Inhibition of Fungal Growth; detection method Resazurin; Absorption (OD600-OD570); plate type 384well; NBS; CORNING #3640
SMILES,Inhibition (Klebsiella pneumoniae),Inhibition (Candida albicans),Inhibition (Cryptococcus neoformans)
O=C(CSc1nnc2c3cc(-c4ccc(F)cc4)nn3ccn12)NCc1ccccc1Cl,4.63%,14.03%,-17.41%
O=C(Cn1nc2ccc(SCc3ccc(Cl)cc3)nn2c1=O)Nc1ccc2c(c1)OCO2,15.3%,22.84%,-22.42%
O=C(Cn1nc2ccc(SCc3ccc(Cl)cc3)nn2c1=O)Nc1ccc2c(c1)CCC2,12.2%,7.4%,-25.38%
Cc1nnc2c(=O)n(CC(=O)Nc3ccc(F)cc3F)c3ccccc3n12,12.43%,-0.68%,-30.11%
Cc1ccc(Sc2nccn3c(=O)n(CC(=O)Nc4ccc(Br)cc4)nc23)c(C)c1,5.96%,-1.11%,-6.8%
Cc1ccc(NC(=O)Cn2nc3ccc(SC4CCCCC4)nn3c2=O)cc1C,-2.51%,4.67%,-21.19%
Cc1ccc(Cl)cc1NC(=O)Cn1c(=O)c2nnc(C(C)C)n2c2ccccc21,5.77%,3.52%,-16.4%
COc1ccc(-c2cc3c4nn(CC(=O)Nc5ccc(C)c(F)c5)c(=O)n4ccn3n2)cc1,3.92%,28.75%,-7.43%
O=C(CSc1nnc2c(=O)n(-c3ccccc3)ccn12)Nc1ccc(Br)cc1,9.81%,2.41%,-15.78%
CCc1ccc(NC(=O)Cn2nc3ccc(SC4CCCCC4)nn3c2=O)cc1,3.55%,2.46%,-12.68%
CSc1cccc(NC(=O)Cn2nc3ccc(-c4ccccc4)nn3c2=O)c1,-3.17%,3.96%,-8.45%
COc1ccc(-c2cc3c4nn(CC(=O)Nc5ccc(OC)c(OC)c5)c(=O)n4ccn3n2)cc1,11.9%,-0.77%,-19.32%
COc1cc(OC)c(NC(=O)Cn2nc3c(Oc4cccc(C)c4C)nccn3c2=O)cc1Cl,8.97%,0.16%,-9.4%
COc1ccc(NC(=O)Cn2c(=O)c3nnc(C(C)C)n3c3ccccc32)cc1Cl,7.18%,3.46%,-13.11%
CCc1ccccc1NC(=O)CSc1nnc2c(=O)n(-c3ccccc3)ccn12,11.56%,-0.14%,-23.92%
C=Cc1ccc(CN(c2ccc(C(C)C)cc2)S(=O)(=O)c2cccn3c(C)nnc23)cc1,4.48%,1.49%,-4.15%
CSc1cccc(NC(=O)Cn2nc3c(Sc4ccc(C)cc4C)nccn3c2=O)c1,-1.53%,2.24%,-22%
Cc1cccc(CN(c2ccc(Cl)cc2)S(=O)(=O)c2cccn3c(C)nnc23)c1,9.48%,1.95%,-9.68%
COc1cccc(-n2ccn3c(SCC(=O)Nc4ccc(OC)c(OC)c4)nnc3c2=O)c1,16.13%,5.16%,-5.69%
COc1ccc(-c2cc3c4nnc(SCC(=O)Nc5ccc(OC)c(Cl)c5)n4ccn3n2)cc1,6.25%,2.5%,-21.63%
COc1cccc(Oc2nccn3c(=O)n(CC(=O)Nc4ccc(OC)c(Cl)c4)nc23)c1,9.28%,1.52%,-8.33%
O=C(CSc1nnc2c(=O)n(-c3ccc(F)c(F)c3)ccn12)c1ccccc1Cl,10.86%,3.43%,-7.06%
COc1cccc(Sc2nc3ccccc3n3c(=O)n(CC(=O)Nc4c(C)cc(C)cc4C)nc23)c1,4.89%,-0.39%,-17.68%
CC(C)NC(=O)CCn1c(=O)c2cc(Cl)ccc2n2c(=O)n(CC#N)nc12,4.55%,6.33%,-24.01%
COc1cccc(-n2ccn3c(SCC(=O)c4cc(C)c(C)cc4C)nnc3c2=O)c1,11.25%,2.17%,-10.44%
O=c1c2sccc2n2c(=O)n(Cc3ccccc3F)nc2n1CCc1ccccc1,8.76%,0.77%,-30.71%
Cc1ccc(NC(=O)Cn2nc3ccc(SC(C)C)nn3c2=O)c(C)c1,11.09%,2.8%,-5.46%
COc1ccc(OC)c(NC(=O)Cn2nc3c(Sc4ccccc4)nc4ccccc4n3c2=O)c1,8.31%,2.83%,-24.8%

# Reference: ChEMBL document CHEMBL4513146, “CO-ADD screening of Karazin Kharkiv National University (Ukraine) compounds”
